This passage reports AC50 and outcome results from PubChem BioAssay (EPA / NIEHS).

Molecules are shown by their SMILES. Activity calls are given as the source filed them. How the source made its calls: active means hit-call score of the fitted dose curve at least 0.9, where 1 is the maximum; inactive means score below 0.9.

CCAAT/enhancer-binding protein beta (Homo sapiens), sequence (P17676 whole entry, looked up): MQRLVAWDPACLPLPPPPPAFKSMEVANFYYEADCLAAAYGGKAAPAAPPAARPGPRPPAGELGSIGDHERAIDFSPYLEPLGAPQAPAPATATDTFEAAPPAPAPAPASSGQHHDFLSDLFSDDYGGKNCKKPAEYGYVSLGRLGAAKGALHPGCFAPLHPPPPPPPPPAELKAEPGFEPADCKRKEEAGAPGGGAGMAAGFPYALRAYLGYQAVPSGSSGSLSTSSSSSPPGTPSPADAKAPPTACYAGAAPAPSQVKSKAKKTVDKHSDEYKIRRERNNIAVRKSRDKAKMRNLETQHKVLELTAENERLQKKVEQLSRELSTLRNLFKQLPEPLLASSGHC

The target of this assay is CCAAT/enhancer-binding protein beta (Homo sapiens) (UniProt P17676). Briefly: ATG_C_EBP_CIS: Attagene CIS-FACTORIAL HepG2 Assay for human CCAAT/Enhancer Binding Protein (C/EBP) beta (AID 2282927). The conditions noted are these: HepG2 Attagene cis-factorial transcription factor reporter; actives raise or lower the signal. The method, then:
ATG_CIS is a cell-based, multiplexed-readout assay that uses HepG2, a human liver cell line, with measurements taken at 24 hours after chemical dosing in a 24-well plate.ATG_C_EBP_CIS is one of 52 assay component(s) measured or calculated from the ATG_CIS assay. It is designed to make measurements of mRNA induction, a form of inducible reporter, as detected with fluorescence intensity signals by Reverse transcription polymerase chain reaction (RT-PCR) and Capillary electrophoresis technology.Data from the assay component ATG_C_EBP_CIS was analyzed into 1 assay endpoint. This assay endpoint, ATG_C_EBP_CIS, was analyzed with bidirectional fitting relative to DMSO as the negative control and baseline of activity. Using a type of inducible reporter, measures of mRNA for gain or loss-of-signal activity can be used to understand the reporter gene at the transcription factor-level as they relate to the gene CEBPB. Furthermore, this assay endpoint can be referred to as a primary readout, because this assay has produced multiple assay endpoints where this one serves a reporter gene function. To generalize the intended target to other relatable targets, this assay endpoint is annotated to the dna binding intended target family, where the subfamily is basic leucine zipper.
Human liver HepG2 cells are transiently transfected with multiple reporter transcription units (MRTUs) in 6-well plates using FuGene 6 reagent (Roche; 3 ml FuGene/1 mg DNA). The MRTU constructs are regulated by a cis-regulating element (promoter). […] A major difference between the CIS and TRANS system is that in CIS activities of endogenous TFs are measured, whereas the TRANS assay evaluates changes in activities of exogenous, chimeric NR-Gal4 proteins. […] At the end of 24 hour incubation, total RNA was isolated using TriZol reagent (Invitrogen). The isolated RNA is then reverse-transcribed using oligo(dT) primer and Mo-MLV reverse transcriptase (Invitrogen) with DNAse I (Ambion) treatment for 30 min. The one-tenth of the produced cDNA was amplified by PCR using Taq DNA polymerase (Invitrogen) and two reporter sequence-specific primers. The PCR products were fluorescently labeled by primer extension with 6-arboxyfluorescein (6-FAM) 5'-labeled reporter sequence-specific primer (2 min at 95 C, 20 s at 68 C and 10 min at 72 C) and these products were digested with 5U of HpaI (New England Biolabs) for 2h at 37 C. The fragments were purified using Qiaquick PCR columns (Qiagen), analyzed on an ABI 3130xL genetic analyzer (Applied Biosystems) with peak positions identified by using a set of X-rhodamine (ROX)-labeled MapMarker1000 molecular weight standards (BioVentures). The raw capillary electrophoresis data was processed using Attagraph software (Attagene).
As for `C[C@]12CC[C@H](O)C[C@H]1CC[C@@H]1[C@@H]2C[C@@H](O)[C@]2(C)[C@@H](C3=CC(=O)OC3)CC[C@]12O`, the AC50 was 2800 nM (active).

`C#CC1(O)CCCCC1`: the result was inactive.

Turning to `CCc1cccc(C)c1N(C(=O)CCl)[C@@H](C)COC`, the outcome was inactive.

For `BrCBr`, the result was inactive.

For `Oc1ccc(Cl)cc1`, the outcome was inactive.

With `CCCCNP(N)(N)=S`, the result was inactive.

On to `C[C@]12CC[C@H]3[C@@H](CC[C@@]45O[C@@H]4C(O)=C(C#N)C[C@]35C)[C@@H]1CC[C@@H]2O`, for which the outcome was inactive.

Take `CC(C)(C)C(O)C(Oc1ccc(-c2ccccc2)cc1)n1cncn1` (stereo not given): the AC50 is 47100 nM (active).

For the molecule `CC1CCC(=O)O1` (stereo not given), the outcome was inactive.

For `O=[N+]([O-])O.O=[N+]([O-])O.[Cd]`, the AC50 is 1830 nM (active).

As to `CCOC(=O)NC(=S)Nc1ccccc1NC(=S)NC(=O)OCC`, the result was inactive.

For `N#Cc1cccc(C#N)c1`, the outcome was inactive.

On to `Nc1ccc([N+](=O)[O-])cc1N`, for which the outcome was inactive.

For the molecule `CCC1CCC(=O)O1` (stereo not given), the outcome was inactive.

With `Nc1c(Cl)c(Cl)c(Cl)c(Cl)c1Cl`, the outcome was inactive.

As to `CCCOC(=O)c1ccccc1C(=O)OCCC`, the result was inactive.

In the case of `CCNCC`, the outcome was inactive.

`CCC(=O)c1ccc(Cl)cc1`: the outcome was inactive.

With `S=c1[nH]c2ccccc2[nH]1`, the result was inactive.

For the molecule `N#Cc1cc(I)c(O)c(I)c1`, the result was inactive.

In the case of `O=c1[nH]c(Cl)c(Cl)cc1Cl`, the result was inactive.

`CC(C)c1ccc(O)cc1`: the outcome was inactive.

As to `CCCCOC(=O)CCC(=O)OCCCC`, the outcome was inactive.

Regarding `Nc1ccccc1C(=O)OCCc1ccccc1`, the outcome was inactive.

Consider `COC(=O)COc1ccc(Cl)cc1Cl`, for which the result was inactive.

For the molecule `C=CCO`, the outcome was inactive.

On to `CCOC(=O)C1OC1(C)c1ccccc1` (stereo not given), for which the outcome was inactive.

For `Cc1ncc(C[n+]2csc(CCO)c2C)c(N)n1`, the outcome was inactive.

Consider `SCc1ccco1`, for which the result was inactive.

Regarding `O=S(=O)(O)OOS(=O)(=O)O`, the outcome was inactive.

Take `NNc1ccccc1`: the result was inactive.

As to `CCCCCCCCCCCC#N`, the result was inactive.

Consider `ClC1=C(Cl)[C@]2(Cl)[C@@H]3[C@@H](Cl)[C@H](Cl)C[C@@H]3[C@@]1(Cl)C2(Cl)Cl`, for which the outcome was inactive.

Turning to `CC1(C)C(=O)NC(=O)NC1=O`, the result was inactive.

As to `c1cc(OCC2CO2)ccc1Cc1ccc(OCC2CO2)cc1` (stereo not given), the result was inactive.

As for `C=CCc1ccc(OC(=O)Cc2ccccc2)c(OC)c1`, the result was inactive.

As to `CCN(CC)C(=S)S`, the result was inactive.

Turning to `CC(C)C(=O)Cl`, the result was inactive.

In the case of `C=COCCCl`, the outcome was inactive.

As for `C[C@]12CCC(=O)C(O)=C1CC[C@@H]1[C@@H]2CC[C@]2(C)C(=O)CC[C@@H]12`, the outcome was inactive.
